# An excerpt weighted towards active compounds, which were near 1% of everything screened.
# Mtb hypoxia rep – reduces hypoxia-regulated biosensor signal in M. tuberculosis; M. tuberculosis hypoxia-regulated fluorescent reporter, fluorescence; fluorescence inhibition, % (concentration not given with the values); 300,000 tested, 0.1% active; in the data active means fluorescence inhibition mostly above about 23%, no sharp cut-off; inactive means mostly below about 17%
# TcdB inh – inhibitors of Clostridioides difficile toxin B glycohydrolase; TcdB glycohydrolase enzymatic assay, plate reader; inhibition, % at 9.99 µM; 350,000 tested, 0.24% active; AID 652162; in the data active means inhibition above about 10%
# FadD28 FP inh – M. tuberculosis FadD28 bisubstrate binding inhibition | inhibition, % at 12.5 µM | FadD28 bisubstrate probe binding, fluorescence polarization | AID 588549 | 360,000 tested, 0.22% active; in the data active means inhibition above about 8.5%, passing the limit was not always enough
# BioA inh – inhibitors of Mycobacterium tuberculosis BioA enzyme | purified M. tuberculosis BioA enzyme, plate reader | inhibition, % at 9.99 µM | 360,000 tested, 0.096% active; in the data active means inhibition above about 40%
# PriA SSB inh – K. pneumoniae PriA-SSBct interaction inhibition; inhibition, % at 33 µM; AID 1272365; 430,000 tested, 0.6% active; AlphaScreen SSBct-PriA binding, biotinylated peptide; in the data active means inhibition mostly above about 37%, no sharp cut-off; inactive means mostly below about 20%
# PrP UTR inh – suppresses PrP 5' UTR mRNA reporter expression | inhibition, % (no concentration beside the values) | AID 488862 | cell-based PrP 5' UTR mRNA reporter, plate reader | 340,000 tested, 0.35% active; in the data active means inhibition above about 52%
# Numbers stand for hits; – = inactive; · = no result given; ! = a repeat was not active.
SMILES,Mtb hypoxia rep,TcdB inh,FadD28 FP inh,BioA inh,PriA SSB inh,PrP UTR inh
C(=N\Nc1nc2ccccc2[nH]1)/c1c[nH]c2ccccc12,·,·,–,·,·,–
CCOc1cc(CNc2ccc(CNc3ncn[nH]3)cc2)ccc1OCc1ccccc1,–,·,–,–,43,–
CCCN(C)C[C@@H]1OCCCC[C@@H](C)Oc2ccc(NC(=O)c3ccccc3)cc2C(=O)N([C@H](C)CO)C[C@@H]1C,·,–,–,–,·,·
CN(C)S(=O)(=O)c1cc(NC(=O)CSc2cccc[n+]2[O-])ccc1Cl,–,–,–,–,–,–
CCNC(=O)C[C@H]1CC[C@@H]2[C@@H](COc3ccc(NC(=O)c4ccc5c(c4)OCO5)cc3C(=O)N2C)O1,·,14,·,–,·,·
Cc1cc(N2CCN(c3ccc(C(F)(F)F)cc3[N+](=O)[O-])CC2)c2ccccc2n1,–,–,–,–,46,–
COc1ccc(-c2nc(C#N)c(N3CCCN(C)CC3)o2)cc1,·,·,·,·,69.3,·
C[n+]1c(-c2ccccc2)c2cc(N)ccc2c2ccc(N)cc21,·,–,13.5,–,–,–
Cc1cccc(CN2CCN(c3ncccn3)CC2)c1,–,13,–,–,–,–
C[C@@H](C(=O)NCc1ccco1)N1C(=O)N2CCc3c([nH]c4ccccc34)[C@@]2(C)C1=O,·,–,–,–,47,–
CCN(c1ccc(NC(=O)CSc2ccc3c(c2)OCCO3)cc1)C(C)C,–,–,47.2,–,–,–
Cc1cc(C)c(S(=O)(=O)N(CC(=O)NCc2cccnc2)C2CCCCC2)c(C)c1,–,·,–,·,–,–
COc1ccc(C2c3c(oc4ccccc4c3=O)C(=O)N2CCCN2CCOCC2)cc1 (stereo unspecified),–,·,·,·,–,·
Oc1ccc(/C=N/n2cc(-c3ccccc3)[nH]c2=S)cc1,·,14,–,·,·,–
CCc1cccc(C)c1NC(=S)NCCc1c(C)[nH]c2ccc(C)cc12,–,–,–,–,39.8,–
COc1cc(C2c3c(oc4c(C)cc(C)cc4c3=O)C(=O)N2Cc2cccnc2)ccc1O (stereo unspecified),–,·,–,–,–,–
Cc1noc(NS(=O)(=O)c2ccc(N/C=C\C(=O)c3cccc4ccccc34)cc2)c1C,–,–,24,–,–,–
COc1ccc(OC)c(Nc2nc(CC(=O)NCc3ccccc3OC)cs2)c1,·,·,·,·,17,·
CCNC(=O)C[C@H]1CC[C@H]2[C@H](COc3ccc(NC(C)=O)cc3C(=O)N2C)O1,·,11,·,–,·,·
CC(=O)Nc1ccc2oc(-c3ccccc3Br)nc2c1,–,·,–,–,–,–
C[C@@H]1CC[C@H](O)/C=C/C(=O)O[C@H](C)CC[C@H](O)/C=C\C(=O)O1,·,·,·,·,–,·
Cc1cccc(C)c1NC(=O)CN(C)C(=O)c1ccccc1Sc1ccccc1C#N,–,–,·,–,–,–
Cc1cc(C)cc(Nc2nc3c([nH]2)c(=O)n(C)c(=O)n3C)c1,–,–,–,–,–,–
COc1ccc(CNC(=O)Cn2c(=O)oc3ccccc32)cc1OC,–,·,–,·,–,–
CC(=Nc1ccc2c(c1)nc(CO)n2C)C1=C(O)CC(C)(C)CC1=O,–,·,–,–,–,–
SMILES,Mtb hypoxia rep,TcdB inh,FadD28 FP inh,BioA inh,PriA SSB inh,PrP UTR inh
COc1ccccc1S(=O)(=O)N1CC[C@@H]2[C@@H](CO)Nc3ccc(-c4ccccc4)cc3[C@@H]21,·,–,·,–,·,·
O=C(CCCOc1ccccc1)Nc1cccc(S(=O)(=O)N2CCOCC2)c1,–,–,–,–,–,–
O=C(O)c1ccc(CNC(=O)C(Cl)Cl)cc1,·,·,·,·,–,·
Cc1ccc(OCc2ccc(-c3nc(C#N)c(N4CCCCC4)o3)o2)cc1,·,·,·,·,81.8,·
C[C@@H](NC(=O)C[C@H]1CC[C@@H](NC(=O)Nc2ccc3c(c2)OCO3)[C@@H](CO)O1)c1ccccc1,·,–,·,–,·,·
O=C(CCn1cnc2ccccc21)N/N=C/c1ccc(O)cc1,·,14.0,–,–,·,–
CC(C)(C)c1ccc(C(=O)Nc2ccc(Cl)cc2)cc1,–,–,–,·,–,–
CC1CCCN(S(=O)(=O)c2ccc(C(=O)Nc3nnc(Cc4cccs4)o3)cc2)C1 (stereo unspecified),·,·,·,·,37.0,·
CCCC(=O)Nc1[nH]c(=S)c(C#N)c(-c2ccc(OC(=O)CCC)cc2)c1C#N,·,·,·,·,97.0,·
Cc1c(OC(C)C(=O)NC2CC(C)(C)NC(C)(C)C2)ccc2c3c(c(=O)oc12)CCC3 (stereo unspecified),–,–,–,–,–,–
COc1cccc(/C=N/Nc2nc(C)cc(=O)[nH]2)c1OC,·,–,13.3,–,·,–
c1cnc2c(SCc3ccc(-c4nnco4)cc3)cccc2c1,·,·,–,–,74,–
O=C(NC1CCS(=O)(=O)C1)c1ccc(Br)s1 (stereo unspecified),–,–,–,–,–,–
Nc1nnc(SCCCOc2ccc(F)cc2)s1,–,–,12.9,–,–,–
COc1cc(C=NNC(=O)CCNC(=O)c2ccccc2Cl)ccc1O,–,·,·,·,–,·
COc1ccc2c(Cl)c(C(=O)Nc3ccc(S(=O)(=O)N4CCCC4)cc3)sc2c1,·,·,·,·,–,·
NS(=O)(=O)c1ccc(NC(=O)c2ccc(Cl)c(S(=O)(=O)NCc3ccco3)c2)cc1,22,–,–,–,–,–
CC(=O)N1CCCCN2[C@H](CO)[C@H](c3ccc(C#Cc4ccccc4F)cc3)[C@H]2C1,·,–,·,–,·,·
N=C1CCC(=N)c2c1c(O)c1ccccc1c2O,·,·,14,·,74,–
COc1cc(/C=C2/C(=O)c3cccc([N+](=O)[O-])c3C2=O)c(Br)cc1O,–,·,10.1,·,–,–
O=C(COC(=O)c1ccccc1Cc1ccccc1)Nc1ccc(SC(F)F)cc1,–,–,–,–,–,–
N#C/C(=C\c1c(Oc2ccc(Cl)cc2)nc2ccccn2c1=O)C(=O)NC1CCS(=O)(=O)C1 (stereo unspecified),–,–,–,–,–,–
Cc1cccc2sc(NC(=O)c3cc4n(n3)CCCO4)nc12,·,·,·,·,–,·
O=Cc1ccccc1-n1cncn1,–,–,–,–,–,79.8
COCCNC(=O)c1cc(-c2cccs2)nn1C,·,·,·,·,–,·
SMILES,Mtb hypoxia rep,TcdB inh,FadD28 FP inh,BioA inh,PriA SSB inh,PrP UTR inh
CSCCC(NC(=O)c1ccccc1Cl)C(=O)N1CCCCCCC1 (stereo unspecified),–,–,–,–,–,–
COc1ccc(CCn2c(O)c(C3=c4ccccc4=NC3=O)sc2=S)cc1OC,–,–,–,–,–,–
COc1ccc2cc(C(=O)NCCCN3CCCC3=O)[nH]c2c1,–,–,–,–,39.8,–
CCOc1ccc2c(c1)C(C)=CC(C)(C)N2C(=O)Nc1ccccc1,–,·,–,·,44.3,–
O=C(Nc1ccc(F)cc1)c1ccc(C(=O)N2CCOCC2)cc1,–,–,–,–,–,–
CCCCN(C)S(=O)(=O)c1ccc(C(=O)Nc2nnc(Cc3cccs3)o2)cc1,·,·,·,·,58.0,·
Cc1ccc(C(=O)Nc2nc(-c3ccccn3)cs2)cc1S(=O)(=O)N1CCOCC1,–,–,–,–,43.0,–
Cc1ccc(S(=O)(=O)Cc2ccc(C(=O)O)o2)cc1,–,–,–,–,–,–
CC=CC(=O)Nc1cccc(C2=NOC3(C2)CC(C(N)=O)N(C(=O)c2cc([N+](=O)[O-])cc([N+](=O)[O-])c2)C3)c1 (stereo unspecified),40.1,·,·,·,·,·
CCCc1cn(CC[C@@H]2CC[C@H](NC(=O)Nc3ccc4c(c3)OCO4)[C@@H](CO)O2)nn1,·,–,·,–,·,·
Cc1ccccc1NC(=O)CSc1n[nH]c(-c2ccccn2)n1,–,–,–,–,105.8,–
